Sampled rows, rich in hits. Any-hit rate of the full collection: about 5.4%.
CSC inhib = blocks cancer stem cells | cancer stem cell-like cells viability, luminescence | AID 2717 | actives 1.1% (n = 300,000) | inhibition, % at 7.5 µM; in the data active = inhibition above about 75%; tested in HMLE shEcad cells
PP1 inh = counter-screen for PP5 inhibitors: inhibitors of human PP1-alpha; P62136; purified PP1alpha, OMFP fluorescence; inhibition, % at 6.7 µM; actives 0.9% (n = 320,000);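 active = inhibition above the mean inhibition of all tested compounds plus 3 SD, computed separately for each screening campaign, cut at about 15% in these data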
Target sequence (P62136 whole entry, looked up): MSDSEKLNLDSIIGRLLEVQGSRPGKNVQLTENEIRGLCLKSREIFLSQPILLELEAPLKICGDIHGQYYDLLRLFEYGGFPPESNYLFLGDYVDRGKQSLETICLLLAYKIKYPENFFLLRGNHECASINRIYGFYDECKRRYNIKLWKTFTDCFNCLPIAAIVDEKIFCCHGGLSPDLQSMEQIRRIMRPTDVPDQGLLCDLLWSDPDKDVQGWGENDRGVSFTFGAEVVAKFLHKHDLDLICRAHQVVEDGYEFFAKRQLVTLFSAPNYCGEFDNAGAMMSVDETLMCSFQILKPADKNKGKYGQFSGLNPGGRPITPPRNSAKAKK
PP5 primary = PP5 (human) phosphatase inhibition. purified PP5c, OMFP substrate fluorescence. inhibition, % at 6.7 µM. P53041. actives 0.18% (n = 320,000);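 active = inhibition above the campaign's mean inhibition across all tested compounds plus 3 SD, cut at about 9.5% in these data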;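 note: 0% = DMSO only and 100% = 100 µM cantharidin control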
ALR inh = blocks human ALR sulfhydryl oxidase activity; purified ALR, DTT oxidation, H2O2 HRP-luminol luminescence; inhibition, % (test concentration not listed); actives 3.8% (n = 290,000); AID 485317;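 active = mean replicate inhibition above about 79%, with every replicate also reaching it, limit read from the data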
Target sequence (P55789 whole entry, looked up): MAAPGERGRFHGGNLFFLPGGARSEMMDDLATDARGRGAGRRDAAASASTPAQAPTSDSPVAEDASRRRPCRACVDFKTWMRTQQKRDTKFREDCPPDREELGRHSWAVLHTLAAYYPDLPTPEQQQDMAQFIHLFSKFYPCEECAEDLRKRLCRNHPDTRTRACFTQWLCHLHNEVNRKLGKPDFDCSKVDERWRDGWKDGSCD
Calb FLC = affects C. albicans growth with fluconazole. C. albicans CaCi-2 (fluconazole-resistant clinical isolate) + fluconazole, Alamar Blue growth, 48 h. growth inhibition, % (concentration not given with the values). actives 0.57% (n = 300,000). AID 1979;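 active = growth inhibition above about 58% in most replicates, limit read from the data, passing the limit was not always enough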;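 note: all wells also contain fluconazole at 8 µg/ml as a sub-toxic cotreatment; 0% = median of DMSO wells and 100% = median of geldanamycin control wells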
The depositor's hits bear a star.

For O=c1[nH]c(=O)n(C2CCCCCC2)c(O)c1C=NC1CCN(Cc2ccccc2)CC1 the results were CSC inhib 0.2, PP1 inh -4.4, PP5 primary 0.7, ALR inh 17.3 and Calb FLC 14.9.
For Oc1ccc(-[n+]2c(-c3ccccc3)cc(-c3ccccc3)cc2-c2ccccc2)cc1 the results were CSC inhib -15.3, PP1 inh 5.2, PP5 primary 0.6, ALR inh -6.3 and Calb FLC 102.6*.
Screening CN1C(=O)C(=Cc2ccccc2OCc2ccccc2Cl)C(=O)N(C)C1=O returned CSC inhib 19.0, PP1 inh 2.6, PP5 primary 4.4, ALR inh 33.8 and Calb FLC 18.9.
Screening O=C(c1cc2c(s1)-c1ccccc1OC2)N1CCC2(CC1)OCCO2 returned CSC inhib 43.5, PP1 inh -1.1, PP5 primary 1.6 and Calb FLC 100.2*.
COC(=O)C1=C(c2cccc3c2S(=O)(=O)c2ccccc2-3)C[C@@H]2CC[C@H]1N2C(=O)N1CCc2cc(OC)c(OC)cc2C1 was read as CSC inhib -3.2, PP1 inh 0.2, PP5 primary 0.5 and ALR inh 1.1.
Screening C[C@H]1CCCC(=O)CCC/C=C/c2cc(O)cc(O)c2C(=O)O1 returned CSC inhib 12.3, PP1 inh -0.2 and PP5 primary 3.8.
Cc1cc(C=O)c(C)n1C1CC1 was read as CSC inhib -7.0, PP1 inh -0.8, PP5 primary -0.1, ALR inh -4.7 and Calb FLC -8.0.
CCCc1nc2ccc(Br)cc2c(=O)n1-c1ccc([N+](=O)[O-])c(C(F)(F)F)c1 was read as CSC inhib 126.8*, PP1 inh 4.0, PP5 primary 3.0, ALR inh -14.8 and Calb FLC 27.5.
CCC(=NCc1ccc2c(c1)OCO2)c1c(O)n(C)c(=O)n(C)c1=O was read as CSC inhib -1.4, PP1 inh 4.3, PP5 primary 2.1 and Calb FLC 4.6.
Screening CC(C)(C)c1nc(N2CCN(C(=O)c3ccco3)CC2)c2nnn(Cc3ccccc3Cl)c2n1 returned CSC inhib 119.0*, PP1 inh 6.2, PP5 primary -0.5 and Calb FLC -23.0.
Cc1nn(Cc2ccccc2Cl)c(Cl)c1C(=O)O was read as CSC inhib -0.1, PP1 inh 1.2, PP5 primary -0.8, ALR inh -3.7 and Calb FLC -1.4.
For COc1ccc2[nH]c(C)c(CCNCc3cccnc3)c2c1 the results were CSC inhib -21.7, PP1 inh 0.2, PP5 primary 2.1 and ALR inh 43.1.
Cc1ccc(/C=C2\C(=O)NC(=S)N(c3ccc(F)cc3)C2=O)s1 was read as CSC inhib 28.3, PP1 inh 4.6, PP5 primary 0.7, ALR inh 14.9 and Calb FLC 4.8.
CC(C)(C)C(O)C(Oc1ccc(Cl)cc1)n1cncn1 (configuration not stated) was read as CSC inhib 7.2, PP1 inh -5.8, PP5 primary 1.4 and ALR inh -2.3.
`O=C(CCN1CCN(CCO)CC1)N1c2ccccc2Sc2ccc(C(F)(F)F)cc21` gave CSC inhib 8.8, PP1 inh 1.9, PP5 primary 1.9 and ALR inh 13.0.
For CN1C(=O)C(=Cc2ccc(SC3CCCCC3)o2)C(=O)N(C)C1=O the results were CSC inhib 0.9, PP1 inh -1.3, PP5 primary -0.9, ALR inh 88.0* and Calb FLC -7.3.
Screening COc1cc(/C=C(/C)[N+](=O)[O-])ccc1OCc1ccccc1Cl returned CSC inhib 77.5*, PP1 inh 5.6, PP5 primary 0.8 and ALR inh 2.7.
`C=CCN1CCc2cccc3c2[C@H]1Cc1ccc(O)c(O)c1-3` gave CSC inhib -6.0, PP1 inh 5.4, PP5 primary 2.2, ALR inh 99.5* and Calb FLC 10.5.
For Cc1[nH]c2ccc(OC(F)(F)F)cc2c1CCNCc1cccc([N+](=O)[O-])c1 the results were CSC inhib 33.0, PP1 inh 8.0, PP5 primary 5.6, ALR inh -4.3 and Calb FLC 15.6.
For CCCCCc1cc(O)c2c3c(c(=O)oc2c1)CN(C)CC3 the results were CSC inhib 84.0*, PP1 inh -1.1, PP5 primary 1.6, ALR inh 7.3 and Calb FLC -6.7.
Screening Oc1c(Br)cc(Br)cc1Oc1ccc(Br)cc1Br returned CSC inhib 107.8*, PP1 inh 2.0, PP5 primary 0.9, ALR inh 30.0 and Calb FLC 87.4*.
`Cc1ccc(/C=C2\C(=O)NC(=S)N(c3ccccc3F)C2=O)s1` gave CSC inhib 4.6, PP1 inh -2.6, PP5 primary -2.2 and ALR inh 97.6*.
`CN(C)[C@@H]1C(=O)C(C(N)=O)=C(O)[C@@]2(O)C(=O)C3=C(O)c4c(O)cccc4[C@@](C)(O)C3C[C@@H]12` (some centres not stated) gave CSC inhib -5.4, PP1 inh 3.8, PP5 primary 0.4, ALR inh -1.3 and Calb FLC -15.4.
`Cc1[nH]c2ccc(OC(F)(F)F)cc2c1CCNCc1ccc(Cl)cc1` gave CSC inhib 104.4*, ALR inh -17.5 and Calb FLC 24.9.
For CCOc1cccc(CNCCc2c(C)[nH]c3ccc(OC(F)(F)F)cc23)c1O the results were CSC inhib 124.0*, PP1 inh 3.3, PP5 primary 4.4, ALR inh 9.6 and Calb FLC 57.9.
Screening O=C([O-])c1ccc(-[n+]2c(-c3ccccc3)cc(-c3ccccc3)cc2-c2ccccc2)cc1 returned CSC inhib -9.4, PP1 inh 4.9, PP5 primary 2.4, ALR inh -31.1 and Calb FLC -22.2.
For CCc1nc2ccc(Br)cc2c(=O)n1-c1ccccc1C(F)(F)F the results were CSC inhib -0.9, PP1 inh 3.3, PP5 primary 4.2, ALR inh -1.5 and Calb FLC 0.6.
`CC(=NCCC1=CCCCC1)c1c(O)n(-c2ccccc2)c(=O)[nH]c1=O` gave CSC inhib -2.8, PP1 inh -4.2, PP5 primary 0.2, ALR inh -5.7 and Calb FLC 4.9.
For Cc1ccc(-n2c(O)c(C=NCCN3CCNCC3)c(=O)[nH]c2=S)cc1 the results were CSC inhib -3.6, PP1 inh -1.9, PP5 primary -3.0, ALR inh 1.4 and Calb FLC -1.9.
`COc1ccc(-[n+]2c(-c3ccccc3)cc(-c3ccccc3)cc2-c2ccccc2)cc1` gave CSC inhib 41.8, PP1 inh 0.5, PP5 primary 0.6, ALR inh 13.1 and Calb FLC 108.4*.
Screening Cc1cc(Br)ccc1N1C(=O)CC(=O)NC1=O returned CSC inhib -15.7, PP1 inh 2.3, PP5 primary 0.6, ALR inh 85.4* and Calb FLC -1.5.
For Cc1ccc(N=Nc2c(O)[nH]c(=O)[nH]c2=O)c([N+](=O)[O-])c1 the results were CSC inhib -6.8, PP1 inh -1.3, PP5 primary 1.0, ALR inh -4.2 and Calb FLC 6.4.
Screening C[C@H]1CCC/C=C/[C@@H]2C[C@H](O)C[C@H]2[C@H](O)/C=C/C(=O)O1 returned CSC inhib 100.3*, PP1 inh -5.1, PP5 primary 0.1 and ALR inh 2.0.
